# In PubChem BioAssay AID488890 (Southern Research Specialized Biocontainment Screening …, 2010):
# The campaign covered roughly 320,000 compounds. About 1,300 (0.41%) were called active. Inconclusive results (about 3%) are left out. No rule for the calls is given here. Only a sample is shown. Measured potencies and affinities stand elsewhere.
# Assay: growth inhibition of non-replicating M. tuberculosis (AID 488890);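 also: plate controls were DMSO cells for no effect and high antibiotic wells for full effect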
# Conditions: Mycobacterium tuberculosis non-replicating, at 25 µM, stronger effect = higher value
row,SMILES,inhibition
1,O=C(Nc1nccs1)c1ccc(N2C(=O)C3CCCCC3C2=O)cc1 (stereo not given),6.17%
2,O=C(NC12CC3CC(CC(C3)C1)C2)c1ccc([N+](=O)[O-])cc1,74.3%
3,O=C(Nc1cccc(NC(=O)c2ccccc2Cl)c1)c1ccc([N+](=O)[O-])o1,8.06%
4,O=C(NC12CC3CC(CC(C3)C1)C2)c1ccc(-c2ccc(Cl)cc2)o1,64.3%
5,Cc1c([N+](=O)[O-])cc(C(=O)Nc2ccc(Cc3ccncc3)cc2)cc1[N+](=O)[O-],59.9%
6,O=C(Nc1ccc(Cc2ccncc2)cc1)c1ccc(Br)o1,-2.73%
7,Cc1ccc(C(=O)Nc2cccc3ccccc23)o1,26.4%
8,O=C(COC(=O)c1ccc([N+](=O)[O-])o1)Nc1cccc2ccccc12,71.3%
9,Cc1cc(C)nc(NC(=O)c2ccc([N+](=O)[O-])o2)n1,70.5%
10,O=C(NCCCN1CCN(CCCNC(=O)c2cccc(Cl)c2)CC1)c1cccc(Cl)c1,43.3%
11,CCOc1ccc(NC(=O)CN(C)C(=O)c2ccc(C)o2)cc1OCC,-1.16%
12,Cc1ccc(-c2cc(C(=O)Nc3cccnc3)[nH]n2)c(O)c1C,3.48%
13,CC(C)NC(=O)CCn1nc(-c2ccc(Cl)cc2)c2ccccc2c1=O,10%
14,FC(F)(F)c1cc(-c2ccco2)nc(N2CCN(c3ccccc3)CC2)n1,-1.1%
15,O=C(CCNC(=O)c1ccc(Br)cc1)NCc1ccco1,6.14%
16,CC(=O)c1cccc(S(=O)(=O)NCCC(=O)O)c1,-0.2%
17,O=C(Nc1ccccc1N1CCOCC1)c1ccc([N+](=O)[O-])o1,67.3%
18,NS(=O)(=O)c1ccc(O)c(NC(=O)c2ccc([N+](=O)[O-])o2)c1,76.7%
19,CN1CCN(c2ccccc2NC(=O)c2ccc([N+](=O)[O-])o2)CC1,44.3%
20,Cc1cc(C)c2nc(NC(=O)c3ccc([N+](=O)[O-])o3)sc2c1,62.3%
21,CCn1ncc(Br)c1C(=O)Nc1cc(C)cc(C)c1,-11%
22,C=C1CCC2[C@](C)(CO)[C@H](O)CC[C@@]2(C)[C@@H]1/C=C/C1=CCOC1=O (stereo not given in full),-9.71%
23,CC(C)c1ccc(C(C(=O)NC2CCCC2)N(C(=O)CNC(=O)c2ccco2)c2cccnc2)cc1 (stereo not given),-5.98%

row,SMILES,inhibition
1,O=C(NS(=O)(=O)Nc1ccccc1)C1=C(N2CCCC2)COC1=O,12.7%
2,CCOC(=O)N1CCN(C(=O)CSc2nc3c([nH]c4ccccc43)c(=O)n2CCOC)CC1,-12.8%
3,COC(=O)c1nn(-c2cccc(C)c2)c2nnc(Cc3ccc(C)cc3)c(=O)n12,-0.72%
4,COc1ccc(NC(=O)N2CCCC2C(=O)NC2CCCC2)cc1 (stereo not given),-20.1%
5,COc1ccccc1N1CCN(C(=O)C2CC=CCC2C(=O)O)CC1 (stereo not given),-0.47%
6,COc1cccc2c1OCC(C(=O)O)C2 (stereo not given),-4.89%
7,CCOC(=O)C1CCN(C(=O)c2ccc3c(=O)n4c(nc3c2)CCCCC4)CC1,-14.7%
8,Cn1nc(-c2ccccc2)c(/C=N/O)c1Cl,-12.1%
9,O=Nc1c(-c2ccccc2)[nH]n(-c2ccccc2)c1=O,63%
10,Cc1sc2ncnc(N3CCCCC3C)c2c1C (stereo not given),32.6%
11,CCOc1ccc(S(=O)(=O)N2CCCC(C(=O)NCc3ccccc3)C2)cc1 (stereo not given),-11.6%
12,CN(C)C=NC(=O)c1cn(-c2ccc(F)cc2)c(=O)c2ccccc12,-9.03%
13,COc1ccccc1/C=C/C=N/NC(=O)c1cnccn1,5.21%
14,O=C(N/N=C/C=C/c1ccccc1)c1cnccn1,15.9%
15,COc1ccccc1/C=C/C=N/NC(=O)c1ccccn1,70.9%
16,O=C(N/N=C/C=C/c1ccco1)c1cnccn1,-12.5%
17,O=C(N/N=C/c1ccco1)c1ccncc1,54.4%
18,O=C(N/N=C/C=C\c1ccccc1[N+](=O)[O-])c1cccnc1,-10.7%
19,O=C(N/N=C/C=C/c1ccccc1[N+](=O)[O-])c1cccnc1,-8%
20,O=C(N/N=C/C=C\c1ccccc1)c1cnccn1,11.4%
21,COc1ccc(CNC(=O)c2ccc[nH]2)cc1,34.3%
22,CC(=O)N1CCN(c2ccc(NC(=O)c3ccc4c(c3)OCCO4)cc2Cl)CC1,27.7%
23,Cc1cccc(OCC(=O)OC(C)C(=O)Nc2ccc(S(=O)(=O)N3CCCCC3)cc2)c1 (stereo not given),17.6%

row,SMILES,inhibition
1,C=C(C)CSc1nnc(-c2cc(OC)c(OC)c(OC)c2)n1N,-11%
2,COc1ccc(C2=NN(C(=O)CN3CCCC3)C(c3ccc(OC)cc3)C2)cc1 (stereo not given),-5.46%
3,CC1(C)OC(c2ccccc2)=C/C(=C/C=Nc2ccccc2)O1,14.4%
4,Cc1ccccc1N=C/C=C1/C=C(c2ccccc2)OC(C)(C)O1,32.8%
5,O=C(N/N=C/C=C/c1ccccc1)c1ccc(Br)cc1,-16.8%
6,O=C(N/N=C/c1ccncc1)c1ccccc1,67.6%
7,C/C=C/C=N\NC(=O)c1ccncc1,57.5%
8,C/C(=N/NC(=O)c1ccncc1)c1ccccc1,49.1%
9,O=C(O)CC/C(=N\NC(=O)c1ccncc1)c1ccccc1,37.3%
10,Cn1cc(C(=O)N/N=C/C=C/c2ccccc2)ccc1=O,-14.3%
11,CCCOc1ccc(Cc2c(O)nc(SC)[nH]c2=O)cc1,8.21%
12,CCC1(c2ccccc2)NC(=O)N(CC(=O)NC2CCCCCC2)C1=O (stereo not given),15.6%
13,CCOC(=O)c1nn(-c2ccc(Cl)cc2C)ccc1=O,-14.1%
14,Cc1c(C(=O)N(C)C)c2cc(Cl)ccc2n1O,8.07%
15,Cc1ccccc1NC(=O)OCc1ccccc1,71.6%
16,COc1ccc(C(=O)COC(=O)c2ccc(-n3cnnn3)cc2)c(OC)c1,-4.6%
17,COc1cccc(C(=O)Nc2ccccc2F)c1,-15.1%
18,O=C(COC(=O)/C=C/c1ccco1)NCc1ccc(Cl)cc1,44.8%
19,COc1ccccc1C(=O)OCCN=C1NS(=O)(=O)c2ccccc21,3.36%
20,CC(/C=N/NC(=O)c1ccncc1)=C\c1ccccc1,56.6%
21,O=C(N/N=C/C(Br)=C/c1ccccc1)c1cccnc1,56.4%
22,COc1ccc(/C=C/c2cc(C(=O)O)c3ccccc3n2)cc1,3.28%
23,CCOc1ccc(-c2cc(C(=O)O)c3ccccc3n2)cc1,0.34%

row,SMILES,inhibition
1,COc1ccc(-c2csc3nc(-c4ccc(C)cc4)oc(=O)c23)cc1OC,2%
2,CCOc1ccc(-c2nnc(-c3ccccc3)o2)cc1,78.4%
3,Cc1ccc2nc(-c3ccccc3)oc(=O)c2c1,76.6%
4,COc1ccc(-n2c(/C=C/c3ccc(O)cc3)nc3ccccc3c2=O)cc1,20.1%
5,O=[N+]([O-])c1ccc(C=Nc2cccc3ccccc23)s1,68.5%
6,O=c1oc(-c2cccc([N+](=O)[O-])c2)nc2ccccc12,67.8%
7,O=S(=O)(Cc1ccccc1)N1CCCc2ccccc21,28.1%
8,Cc1[nH]c2ccc(C(=O)NCCCN(C)C3CCCCC3)cc2c1C,7.44%
9,Cc1sc2nc(SCC(=O)NCCOCCO)n(C)c(=O)c2c1C,-0.17%
10,Cc1ccc(C(=O)NCC(=O)OCn2nnc3ccccc3c2=O)cc1,4.09%
11,Cc1nn(Cc2ccccc2)c2c1C(c1ccc(Cl)cc1)C(C#N)=C(N)O2 (stereo not given),11.4%
12,COC(=O)c1sccc1NC(=O)c1c(-c2ccccc2)noc1C,27.9%
13,CC1CC(=O)Nc2ccccc2N1C(=O)CN1CCN(C=O)CC1 (stereo not given),4.41%
14,c1ccc(C2C3=C(Nc4ncnn42)c2ccccc2CCC3)cc1 (stereo not given),9.65%
15,CCCC(=O)C1=C(O)C(C(=O)OC)C(C)(C)CC1=NC(C)C (stereo not given),-5.24%
16,CC(C)(C)c1ccc(-n2ncc3c2CCCC3NC(=O)CCN2CCCO2)cc1 (stereo not given),19.6%
17,COc1cc(OC)cc(-c2cc3ccccc3c(=O)o2)c1,9.55%
18,O=c1oc(-c2ccco2)nc2ccccc12,28.8%
19,Cc1c2cnn(CC(=O)Nc3c(F)c(F)cc(F)c3F)c(=O)c2c(C)n1Cc1ccccc1F,0.29%
20,CN(C)C(CNC(=O)CCOc1ccccc1)c1ccco1 (stereo not given),13.7%
21,Fc1ccccc1CSc1nc2ncccc2[nH]1,23.3%
22,Cc1cc(=O)[nH]c(SC/C=C/c2ccccc2)n1,69.8%
23,Cn1c(C(=O)N[C@@H](Cc2ccccc2)C(=O)O)cc2cc(F)ccc21,-8.03%

row,SMILES,inhibition
1,Cc1ccc(N2C(=O)NC(NC(=O)C(C)(C)C)(C(F)(F)F)C2=O)cc1C (stereo not given),-24.4%
2,Cc1cc(C)n(-c2nc(NCCCN(C)C)c3c4c(sc3n2)CCCC4)n1,75.9%
3,Cc1cc(C)n(-c2nc(SCCN(C)C)c3c4c(sc3n2)COC(C)(C)C4)n1,65.5%
4,Cc1cc(C)n(-c2nc(NCC(C)O)c3c4c(sc3n2)CCCC4)n1 (stereo not given),79.3%
5,Cc1cc(C)n(-c2nc(SCC(=O)O)c3c4c(sc3n2)COC(C)(C)C4)n1,78.8%
6,O=C1CCCN1CC(O)CS(=O)(=O)Cc1ccccc1 (stereo not given),-12.3%
7,COc1ccc(C2C(C(C)=O)=C(C)Nc3ncnn32)c(OC)c1OC (stereo not given),-4.13%
8,Cc1cccn2c(NC(=O)c3cccs3)c(-c3ccccc3)nc12,-0.63%
9,Cc1nnc(-c2ccccc2)nc1N(C)C,21.8%
10,c1ccc(-c2nnc(-c3ccccn3)c(-c3ccccn3)n2)nc1,10.5%
11,COc1cc(CNc2ccc3[nH]c(=O)[nH]c3c2)ccc1OCc1ccc(Cl)cc1,32.9%
12,CCc1ccc(C(=O)COC(=O)CNC(=O)c2ccc(Br)o2)cc1,43.3%
13,CC(=O)c1ccc(OC(=O)c2ccc(Br)o2)cc1,79.1%
14,Cc1ccc(CC(=O)N2CCN(C)CC2)cc1,-6.84%
15,Cc1ccccc1-c1cnn(-c2cccc([N+](=O)[O-])c2)c1N,14.7%
16,CNc1c([N+](=O)[O-])cnn1-c1ccccc1Cl,10.6%
17,O=C(CSc1n[nH]c(=O)n1-c1cccnc1)Nc1ccccc1Cl,-0.8%
18,O=C(Nc1ccccc1N1CCOCC1)C1=NN(c2c(F)c(F)cc(F)c2F)C(=O)CC1,-3.73%
19,O=C(Nc1nccs1)c1ccc(Cl)c([N+](=O)[O-])c1,-5.17%
20,N#Cc1ccsc1NC(=O)c1cccc([N+](=O)[O-])c1,2.42%
21,COC(=O)c1ccccc1S(=O)(=O)N1CCC(C(=O)NCC2CCCO2)CC1 (stereo not given),-9.14%
22,CN(C(=O)COC(=O)c1ccc(Cl)cc1N)C1CCCCC1,24.6%
23,CN(C(=O)COC(=O)c1cc(NS(=O)(=O)c2cc([N+](=O)[O-])ccc2Cl)ccc1O)C1CCCCC1,35.1%
